From PubChem BioAssay AID624256 (NMMLSC, 2012) come the findings set out here.

About 3,700 (1%) of roughly 360,000 compounds were called active. Another 2% or so got no clear call; they are omitted.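 How the source made its calls: active means normalized GFP-positive differentiation at or above the plate's own cutoff, the solvent-only control mean plus 3 SD; inconclusive means no clear call, values can overlap the other calls; inactive means the rest.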 For the sample, actives were picked, then their nearest neighbours and some compounds at random.

The experiment is described as follows: induction of myeloid progenitor differentiation, primary screen, cell-based, flow cytometry, MLPCN library (AID 624256).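 On GFP+ MAC1+ double positive: cells exposed to compound for four days before flow analysis.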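 On normalized GFP-positive differentiation: cells exposed to compound for four days before flow analysis; 0% = DMSO wells and 100% = fulvestrant positive control at 5 µM.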 Conditions: ER-HoxA9 myeloid progenitors, lysozyme-GFP differentiation, at 10 µM; GFP+ MAC1+ double positive: measured here: differentiation confirmed by MAC1 staining, stronger effect = higher value; normalized GFP-positive differentiation: stronger effect = higher value.
For `COc1ccc(CNC(=O)C2(CC3CC(c4ccccc4)=NO3)CCN(C(=O)c3cccc(O)c3)CC2)cc1` (centres undefined), the GFP+ MAC1+ double positive is 1.8% and the outcome was inactive.

With `COC(=O)c1c(C)[nH]c(C(=O)/C=C/c2ccc(Cl)cc2)c1C`, the GFP+ MAC1+ double positive was 0.4% and the outcome was inactive.

Take `CCCCCNC(=O)C(c1ccc(OC)cc1)n1c(=O)c(-c2ccccc2)nc2ccccc21` (centres undefined): the GFP+ MAC1+ double positive turned out to be 2.6% and the call was inactive.

Turning to `CN1C(=O)c2cccc3c(N)ccc(c23)C1=O`, the GFP+ MAC1+ double positive is 1.9% and the normalized GFP-positive differentiation was 96.2% (active).

As to `c1ccc(Cc2c(-c3ccco3)nc3c4ccccc4ccn23)cc1`, the GFP+ MAC1+ double positive worked out at 1.5% and the result was inactive.

Regarding `CCC(=O)c1ccc(OCC(=O)OCC(=O)N2CCc3ccccc3C2)cc1`, the GFP+ MAC1+ double positive stood at 0.4% and the normalized GFP-positive differentiation was 6.6% (active).

On to `N#C/C(=C/c1ccc(N2CCCCC2)o1)C(=O)NCCc1c[nH]c2ccccc12`, for which the GFP+ MAC1+ double positive was found to be 3.1% and the normalized GFP-positive differentiation was 118% (active).

On to `C[C@H](NC(=O)c1nc[nH]c1C(=O)NCC(=O)OC(C)(C)C)C(=O)OCc1ccccc1`, for which the GFP+ MAC1+ double positive turned out to be 0.8% and the call was inactive.

On to `COc1ccc(N(Cc2cc3ccc(C)cc3[nH]c2=O)S(=O)(=O)c2ccccc2)cc1`, for which the GFP+ MAC1+ double positive worked out at 9.4% and the normalized GFP-positive differentiation was 37.5% (active).

As to `Cc1ccc(NC(=O)C(C)OC(=O)Cc2c[nH]c3ccccc23)cc1S(=O)(=O)N1CCOCC1` (centres undefined), the GFP+ MAC1+ double positive came out at 1% and the normalized GFP-positive differentiation was 9.47% (active).

Take `CCc1nc2c(OCc3ccccc3)cccn2c1N(C)C(=O)c1ccco1`: the GFP+ MAC1+ double positive stood at 1.6% and the compound was called inactive.

As for `CC(=O)Nc1cc(-c2cccc(CO)c2)cn2c(-c3cccc(C(F)(F)F)c3)cnc12`, the GFP+ MAC1+ double positive amounted to 0.8% and the result was inactive.

As to `C[C@]12c3[nH]c4ccc(Cl)cc4c3CCN1C(=O)[C@@H](CC(=O)NCCCn1ccnc1)C[C@@H]2C(=O)N1CCOCC1`, the GFP+ MAC1+ double positive is 0.6% and the call was inactive.

`CCOc1ccc(C2C(C#N)=C(N)N(N(C)C)C3=C2C(=O)CCC3)cc1` (centres undefined): the GFP+ MAC1+ double positive came to 0.6% and the compound was called inactive.

As for `Cc1cc2oc3ccc(NCCC4CCCN4C)cc3c(=O)c2cc1C` (centres undefined), the GFP+ MAC1+ double positive came out at 6.6% and the normalized GFP-positive differentiation is 73.2% (active).

Regarding `O=C(NC1CCCCC1)C(c1cc2ccccc2o1)n1c(=O)c(-c2ccco2)nc2ccccc21` (centres undefined), the GFP+ MAC1+ double positive was 5.6% and the compound was called inactive.

`Cc1ccc(S(=O)(=O)c2nc(NCCCn3ccnc3)sc2Cl)cc1`: the GFP+ MAC1+ double positive was determined as 0.5% and the compound was classed as inactive.

With `Nc1nc2ncccn2c1-c1ccccc1`, the GFP+ MAC1+ double positive was found to be 2.1% and the result was inactive.

Regarding `O=C1NC[C@H](CCCCN2C[C@H](Cc3ccc(O)cc3)N(CC3CCCCC3)C(=O)C2=O)N(CCc2ccccc2)C1=O`, the GFP+ MAC1+ double positive came to 0.6% and the outcome was inactive.

Turning to `Cc1ccc(Cn2cc(CN3CC(N4CCN(C)CC4)CS3(=O)=O)nn2)cc1` (centres undefined), the GFP+ MAC1+ double positive was 1% and the call was inactive.

For `Cc1ccccc1Nc1c([N+](=O)[O-])ccc2nonc12`, the GFP+ MAC1+ double positive was 0.6% and the outcome was inactive.

Turning to `COC(=O)Cc1ccc(OC2(C)CCN(Cc3ccc4c(c3)OCCO4)C2)cc1` (centres undefined), the GFP+ MAC1+ double positive was 2.5% and the compound was classed as inactive.

`CN(C)c1cccc(NC(=O)c2ccc(-c3ccc(F)c(F)c3)c3ccoc23)c1`: the GFP+ MAC1+ double positive is 1.3% and the compound was classed as inactive.

Take `CC1CCCCC1NC(=O)COC(=O)Cc1ccc(Cl)cc1` (centres undefined): the GFP+ MAC1+ double positive is 1.4% and the call was inactive.

`Cc1ccc(-c2csc(NC(=O)C3=COCCO3)n2)cc1C`: the GFP+ MAC1+ double positive was 0% and the call was inactive.

`CC(C)N(C(=O)[C@H]1C[C@H](CC(=O)NC(C)(C)C)C(=O)N2CCc3c([nH]c4ccc(Cl)cc34)[C@]12C)C(C)C`: the GFP+ MAC1+ double positive was 1.5% and the normalized GFP-positive differentiation is 8.17% (active).

`COc1ccc(NC(=O)[C@H](NC(=O)[C@@H]2Cc3ccccc3CN2)c2ccccc2)cc1`: the GFP+ MAC1+ double positive came out at 3.2% and the result was inactive.

With `COC(=O)[C@@]12C[C@@H](CC(=O)NCCCCc3ccccc3)C(=O)N(CCc3ccc(OC)c(OC)c3)C1=CCC(C)(C)C2`, the GFP+ MAC1+ double positive was found to be 1.6% and the compound was classed as inactive.

Turning to `CNC[C@H]1OCc2cnnn2CCCC(=O)N([C@H](C)CO)C[C@@H]1C`, the GFP+ MAC1+ double positive came out at 0.8% and the compound was called inactive.

Regarding `O=C(C(=O)N1CCC(c2ccccc2)CC1)c1ccccc1`, the GFP+ MAC1+ double positive worked out at 2.1% and the outcome was inactive.

On to `CCc1nc2c(OCCOc3ccccc3)cccn2c1N(C)C(=O)c1cccs1`, for which the GFP+ MAC1+ double positive was 0.5% and the outcome was inactive.

Take `Nc1nc(NCC2CCCO2)nc(Nc2ccccc2F)c1[N+](=O)[O-]` (centres undefined): the GFP+ MAC1+ double positive was 0.2% and the outcome was inactive.

Turning to `C[C@H](NC(=O)CC[C@H]1O[C@@H](n2ccc(=O)[nH]c2=O)[C@H](O)[C@@H]1O)c1cccc2ccccc12`, the GFP+ MAC1+ double positive was found to be 1.1% and the call was inactive.

With `Cc1ccc(C(=O)Nc2ncccc2C)cc1S(=O)(=O)N1CCOCC1`, the GFP+ MAC1+ double positive was determined as 0.8% and the call was inactive.

In the case of `Cc1cccc(CC2(O)C(=O)Nc3ccccc32)n1` (centres undefined), the GFP+ MAC1+ double positive is 29.8% and the normalized GFP-positive differentiation is 367% (active).

In the case of `CCc1c(-c2ccc(F)cc2)ncn1Cc1cccc(-c2ccccc2)c1`, the GFP+ MAC1+ double positive was determined as 3.4% and the compound was called inactive.

As to `O=C(CN1C(=O)CSC1=O)N1CCCC(Nc2ccc(F)cc2)C1` (centres undefined), the GFP+ MAC1+ double positive is 0.7% and the compound was classed as inactive.

Take `N#CCC(=O)NC(=O)NCC1CC1`: the GFP+ MAC1+ double positive was determined as 1.2% and the call was inactive.

As for `O=c1c(-c2ccc(Cl)cc2)[n+]([O-])c2ccccc2n1OCc1nc2ccccc2[nH]1`, the GFP+ MAC1+ double positive was found to be 0.7% and the compound was classed as inactive.

`CC(=O)OCC(C)n1c(=O)c2ccccc2n1C(C)=O` (centres undefined): the GFP+ MAC1+ double positive was 1% and the compound was classed as inactive.

For the compound `COCCCn1cc(CN2CC(N(C)C)CS2(=O)=O)nn1` (centres undefined), the GFP+ MAC1+ double positive stood at 0.8% and the compound was called inactive.

For `Cc1ccc(-n2nc3cc(C)c(NC(=O)c4cccnc4)cc3n2)cc1`, the GFP+ MAC1+ double positive is 5.5% and the normalized GFP-positive differentiation is 15.8% (active).
